Bioassay records as filed in PubChem.
OTUD3 block = inhibitors of human OTUD3 deubiquitinase; purified OTUD3, Ub-rhodamine fluorescence, 2 h; inhibition, % at 25 µM; actives 0.7% (n = 47,000); AID 1645858, 2021
USP28 inh = inhibitors of human USP28 deubiquitinase | Ubiquitin carboxyl-terminal hydrolase 28 (Homo sapiens), Q96RU2 | purified USP28, Ub-rhodamine cleavage fluorescence, 30 min | inhibition, % at 25 µM | actives 3% (n = 47,000)
USP30 inh = inhibitors of human USP30 deubiquitinase. Ubiquitin carboxyl-terminal hydrolase 30 (Homo sapiens), Q70CQ3. purified USP30, Ub-rhodamine cleavage fluorescence. inhibition, % at 25 µM. actives 5.3% (n = 47,000)
Target sequence (Q70CQ3 whole entry, looked up): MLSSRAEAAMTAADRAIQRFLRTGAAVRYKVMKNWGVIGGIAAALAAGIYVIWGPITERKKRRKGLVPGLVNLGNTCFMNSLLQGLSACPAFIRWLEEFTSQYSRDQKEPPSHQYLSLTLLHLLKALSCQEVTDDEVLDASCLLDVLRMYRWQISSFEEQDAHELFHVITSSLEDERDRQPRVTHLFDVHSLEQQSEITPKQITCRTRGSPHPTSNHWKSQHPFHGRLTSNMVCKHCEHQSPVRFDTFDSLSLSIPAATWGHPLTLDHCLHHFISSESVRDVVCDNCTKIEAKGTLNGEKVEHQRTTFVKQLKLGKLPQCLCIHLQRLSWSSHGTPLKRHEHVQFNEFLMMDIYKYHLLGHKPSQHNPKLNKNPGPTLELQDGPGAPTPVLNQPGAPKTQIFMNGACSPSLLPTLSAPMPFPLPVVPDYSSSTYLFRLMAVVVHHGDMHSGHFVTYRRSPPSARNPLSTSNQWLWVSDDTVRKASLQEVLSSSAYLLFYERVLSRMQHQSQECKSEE
USP17 block = inhibitors of human USP17 deubiquitinase | Ubiquitin carboxyl-terminal hydrolase 17-like protein 5 (Homo sapiens), A8MUK1 | inhibition, % at 50 µM | actives 6.5% (n = 47,000) | purified USP17, Ub-rhodamine cleavage fluorescence, 3 h | AID 1645855, 2021
The depositor's hits bear a star; . = no result given. Sampled rows, rich in hits. Any-hit rate of the full collection: about 11%. Rule as the data show it: active = inhibition above about 30%; inactive = the rest.

SMILES | OTUD3 block | USP28 inh | USP30 inh | USP17 block
Cc1sc(NC(=O)Cn2nnc3ccccc32)nc1-c1ccc2c(c1)CCN2C(=O)C1CCCCC1 | 5 | 13 | 30 | 31*
COc1ccc(OC)c(NC(=O)c2sc(-c3ccccc3)nc2C)c1 | 48* | 44* | 74* | 51*
C[C@@H]1CCC2(C)CC[C@]3(C)C(=CCC4[C@@]5(C)CCC(O)C(C)(C)C5CC[C@]43C)C2[C@H]1C (some centres undefined) | 6 | 10 | 21 | 9
O=c1[nH]c2ccc(NCc3ccccc3OCc3ccc(Cl)cc3)cc2[nH]1 | 4 | 37* | 31* | 27
CN(C)C(Cc1ccccc1)C(=O)c1ccc2c(c1)NC(=O)CO2 (centres undefined) | -9 | 6 | -1 | -1
O=C(N[C@@H](Cc1ccccc1)C(=O)N1CCN(c2ccccc2F)CC1)c1cccnc1 | -8 | -13 | -10 | -12
O=C(CCC1CCCCC1)Nc1ccccc1C(=O)N1CCOCC1 | 29 | 34* | 40* | 70*
Cc1cc(=O)n(CC(=O)Nc2ccccc2C)c(Nc2ccc(F)cc2)n1 | 20 | 4 | 73* | 18
Cc1ccc(C(C)C)cc1OCC(=O)Nc1nc2ccccc2[nH]1 | 4 | 4 | 17 | 8
CC(NC(=O)COCc1cc(-c2ccc(F)cc2)on1)c1ccccc1 (centres undefined) | 2 | 13 | 15 | 0
CCOC(=O)N1CCN(C(=O)CNC(=O)c2cc3c(OC)cccc3[nH]2)CC1 | 9 | 18 | 15 | 13
CSc1ccc(CN(C)Cc2nc(N)nc(Nc3ccccc3)n2)cc1 | 4 | 12 | -25 | -14
O=C(O)c1ccccc1C(=O)Nc1ccc(SC(C(=O)Nc2cccc(Cl)c2)c2ccccc2)cc1 (centres undefined) | 28 | 34* | 17 | 51*
Cc1c(Cl)cccc1NC(=O)CN1c2ccccc2S(=O)(=O)c2ccccc21 | 0 | . | . | -21
O=C(c1cnccn1)N1CCCC(c2nccnc2-c2ccc(F)cc2)C1 (centres undefined) | 4 | 6 | 16 | 9
COc1ccc(C2c3[nH]c4ccccc4c3C[C@H]3C(=O)N(c4ccccc4C(=O)Nc4ccc(C)c(C)c4)C(=O)N23)cc1 (some centres undefined) | -23 | -53 | -185 | -46
O=C(N[C@@H]1C[C@@H](Oc2ccccc2)[C@H](O)[C@H]1N1CCCC1)c1ncc[nH]1 | -12 | -30 | -52 | -26
Cc1ccnc(NC(=O)c2ccn(COc3ccccc3Cl)n2)c1 | -1 | 16 | 32* | 18
CCOC(=O)c1cnc(C(F)(F)F)nc1Sc1n[nH]c(-c2cccs2)n1 | 9 | -5 | 5 | 86*
Cc1cc(C(=O)N[C@H]2[C@H](O)[C@H](O)C[C@@H]2c2ccccc2C)no1 | -4 | -10 | -1 | 2
O=C(Nc1ccc(F)cc1)c1ccc(-c2ccc(N3CCCC3)nn2)cc1 | 9 | 17 | 1 | 13
CCN(Cc1ccc2c(c1)OCO2)C(=O)Cc1c(C)noc1C | 0 | -9 | 4 | -4
COc1cccc(NC(=O)Cn2c(C(F)(F)F)nc3ccccc32)c1 | 1 | . | . | -9
CCOC(=O)c1[nH]c(C)c(CN(Cc2ccco2)C(=O)c2cccc(C)c2)c1C | -8 | 2 | -129 | -5
O=C(NCc1ccc2c(c1)OCO2)c1nnc(Cc2ccc(F)cc2)o1 | 3 | 5 | 22 | 56*
SMILES | OTUD3 block | USP28 inh | USP30 inh | USP17 block
COc1cn(CC(=O)Nc2ccc([N+](=O)[O-])cc2)c(CN2CCCCC2)cc1=O | -1 | -1 | 1 | .
Cc1cc(Cl)ccc1NC(=O)c1cc(-c2cccnc2)n[nH]1 | -1 | 93* | 23 | 67*
O=C(CN1CCN(Cc2ccc3c(c2)OCO3)CC1)Nc1ccc(Cl)cc1C(=O)c1ccccc1 | 1 | 8 | -8 | 11
COc1ccc(Cl)cc1-c1nc(-c2cccnc2)no1 | -3 | -5 | -13 | 35*
COc1ccc(CNC(=O)CSc2nc3nc(C)ccc3o2)cc1 | -4 | 13 | 11 | 52*
COc1cc(-c2nc3sc4c(c3c(=O)[nH]2)CCCC4)cc(OC)c1O | -62 | -24 | -183 | 2
O=C1CCCC[C@]2(CN(C(=O)c3ccc(-n4cccn4)nc3)C[C@H]2c2ccc(F)cc2)N1 | 14 | 10 | 33* | -9
CCOc1ccc(-n2c(SCC(=O)N3CC(=O)Nc4ccccc43)nnc2-c2ccc(OC)cc2)cc1 | -9 | 35* | 17 | 51*
COc1cccc(N2C(=O)CC(c3ccc(OC)c(OC)c3)CC2=O)c1 | 3 | 4 | 6 | -1
COc1ccc(S(=O)(=O)c2cnc3cc(OC)c(OC)cc3c2NCc2ccccc2)cc1 | -6 | -6 | -1 | 0
O=C(NCc1ccc2c(c1)OCO2)c1cc2ccccc2s1 | 22 | 41* | 30 | 23
O=C(CN1CCCCC1)Nc1nnc(-c2ccc([N+](=O)[O-])cc2)s1 | 40* | 35* | 34* | 38*
O=C(Nc1ccc(F)cc1Cl)c1cnc(N2CCN(c3ncccn3)CC2)c2ccccc12 | 8 | 8 | -2 | 7
CC(C)NS(=O)(=O)c1cccc2c(NC(=O)C(Cc3ccccc3)NC(=O)c3ccccc3)cccc12 (centres undefined) | 1 | 1 | 79* | 6
Cc1cc(C)c(NC(=O)/C=C/c2ccc3ccccc3n2)c(C)c1 | -40 | -58 | -140 | 34*
COc1ccc(C2CC(=O)Nc3ccc4ccccc4c32)c(OC)c1OC (centres undefined) | 11 | 7 | 68* | 37*
CC1(C(=O)NC2CCCC2)Cn2c(nc3ccccc32)C(=O)N1Cc1ccc(F)cc1 (centres undefined) | -9 | -7 | -8 | -3
COc1cccc(NC(=O)c2cc(CN3CCCC3)on2)c1 | -5 | 21 | -15 | -3
COCCCNC(=O)Cn1c(=O)n(Cc2ccc(C(=O)NCCc3ccc(OC)c(OC)c3)cc2)c(=O)c2ccccc21 | -11 | 1 | -11 | 4
Cc1cc(SCc2ncon2)c(C)cc1Cl | 11 | 69* | 12 | .
COc1ccccc1CNC(=O)C1c2ccccc2CC(=O)N1C(C)C (centres undefined) | -2 | -6 | -3 | 3
Cc1cc2c(cc1C)NC(CC(=O)Nc1ccc(O)cc1)C(=O)N2 (centres undefined) | -2 | 24 | -50 | 64*
CC(C)n1cnc(-c2cc(C(=O)NCCN3CCOCC3)c3ccccn23)c1 | -59 | -80 | -351 | -69
COc1cc(CNCc2cccnc2)ccc1OCc1ccccc1F | 1 | 7 | 23 | -7
COc1ccc(CN2CC[C@@H]3[C@H]2C(=O)NC[C@H](CCC(=O)NCc2cccnc2)N3C)cc1 | 25 | 34* | 38* | -30
COc1ccccc1OCC(=O)Nc1cccc2ccc(C)nc12 | 4 | 4 | 34* | 47*
